Experimental findings from the supplement of paper PMC8728848 are described below.

What all share (experiment): glycan array binding signal (z-score within array); higher = stronger binding
What all share (conditions): glycan notation: IUPAC condensed, linker removed

For experiment [1], the system named is Fuc(a1-2)Gal(b1-3)GlcNAc(b1-3)[Fuc(a1-3)[Gal(b1-4)]GlcNAc(b1-6)]Gal(b1-4)Glc. The method in brief:
(§1)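 Glycan array data were curated from 3228 arrays in the Consortium for Functional Glycomics database and kept only where the protein sequence was available. Glycan names were converted to IUPAC-condensed notation, and columns mapping to the same glycan were averaged. The binding signal is a within-array Z-score, averaged across arrays of the same protein sequence at different concentrations or buffers and across linkers. Negative Z-scores can be read as non-binding.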

Experiment [2] deals with Fuc(a1-2)Gal(b1-3)GalNAc(b1-3)Gal. The procedure, abridged:
as §1

In experiment [3] the test system is Fuc(a1-2)Gal(b1-3)GlcNAc(b1-2)Man(a1-3)[Fuc(a1-2)Gal(b1-3)GlcNAc(b1-2)Man(a1-6)]Man(b1-4)GlcNAc(b1-4)GlcNAc. The procedure, abridged: as §1
The test system of experiment [4] is Fuc(a1-2)Gal(b1-3)GlcNAc. The procedure, abridged: as §1
The test system of experiment [5] is Fuc(a1-2)Gal(b1-3)GlcNAc(b1-3)GalNAc. The procedure, abridged:
as §1

In experiment [6] the test system is Fuc(a1-2)Gal(b1-3)GlcNAc(b1-3)[Fuc(a1-2)Gal(b1-3)GlcNAc(b1-6)]GalNAc. The method in brief:
as §1

Experiment [7] concerns Fuc(a1-2)Gal(b1-3)GlcNAc(b1-3)[Gal(b1-4)GlcNAc(b1-6)]Gal(b1-4)Glc. The procedure, abridged: as §1
The subject of experiment [8] is Fuc(a1-2)Gal(b1-3)GlcNAc6S. The procedure, abridged:
as §1

The subject of experiment [9] is Fuc(a1-2)Gal(b1-3)GalNAc. The procedure, abridged:
as §1

Experiment [10] concerns Fuc(a1-2)Gal(b1-3)GlcNAc(b1-2)Man(a1-3)[Fuc(a1-2)Gal(b1-3)GlcNAc(b1-2)Man(a1-6)]Man(b1-4)GlcNAc(b1-4)[Fuc(a1-6)]GlcNAc. The procedure, abridged:
as §1

The entries come from a sample that favours the strongest signals as a whole.

For “SpGH101 (Streptococcus pneumoniae), Q8DR60”, the “glycan array binding signal (z-score)” value in [1] was -0.216.

In the case of AgI/IIC123-GFP (Streptococcus mutans), the figures for the “glycan array binding signal (z-score)” value in [2] and in experiment [3] were -0.278 and -0.189, respectively.

Regarding Wza (Escherichia coli), P0A930, the “glycan array binding signal (z-score)” value in experiment [4] is 0.769.

As for Epa22, the “glycan array binding signal (z-score)” value was -0.565 in experiment [5] and -0.12 in experiment [6].

For “AgI/II Vhelical-GFP (Streptococcus mutans)”, the “glycan array binding signal (z-score)” value in experiment [5] is -0.178; in experiment [7] it was -0.296.

Take BambL (Burhholderia ambifaria), Q0B4G1: the “glycan array binding signal (z-score)” value in [5] was -0.211.

For the substance LcI (Legionella pneumophila), the “glycan array binding signal (z-score)” value in experiment [2] came out at 4.24; in [8], 1.6.

Take “SiiE (Salmonella typhimurium), A0A0H3NVH0”: the “glycan array binding signal (z-score)” value is -1.18 in [9] and 2.35 in experiment [10].
